An excerpt weighted towards active compounds, which were near 10% of everything screened.
Pf growth 96h = Primary qHTS for delayed death inhibitors of the malarial parasite plastid, 96 hour incubation. 320,000 tested, 6.9% active. AID 504834, 2011. P. falciparum luciferase reporter growth, 96 h. Potency, µM (titrated, usually from 28.7 µM), without a hit: at the top dose activity change, negative = inhibition, hits mostly inhibitors; active means well fitted inhibition curve with a large enough effect; inconclusive means small, poorly fitted or top-dose-only effect, or another doubt; inactive means no such curve, though single readings can be large or run the other way; further: on the % scale 0 is the no-effect control and ±100 the full control effect
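96 h incubation, 37 C, 5% CO2, of luciferase-reporter P. falciparum-infected RBCs (2% hematocrit, 0.05% parasitemia final) with test compounds; endpoint luminescence.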
SARS PLP yeast = qHTS of Yeast-based Assay for SARS-CoV PLP; S. cerevisiae expressing SARS-CoV PLpro, growth rescue; Potency, µM (highest dose often 32.9 µM), for inactives: at the top dose activity, positive = growth rescue, actives largely listed as activators; 330,000 tested, 0.19% active; AID 485353, 2010; further: 0% is about no effect; nearly all actives have a fitted effect of over 55% in size
NS1 inh = qHTS Assay for Inhibitors of Influenza NS1 Protein Function; Potency, µM (top dose mostly 46.1 µM), for inactives: at the highest dose activity, positive = more growth; 270,000 tested, 0.4% active; further: actives are rising curves; nearly all actives have a fitted effect of over 50% in size
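Recovery from NS1-induced slow growth read by OD600 in budding yeast switched to galactose assay medium (pH 6.0, -URA) at 1:100 dilution. Compound 23 nl per well; the matching strain lacking NS1 serves as control.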
Pf growth 48h = Primary qHTS for delayed death inhibitors of the malarial parasite plastid, 48 hour incubation; AID 504832, 2011; Potency, µM (titrated, usually from 28.7 µM), without a hit: top-dose activity change, negative = inhibition, hits mostly inhibitors; 310,000 tested, 5.9% active; P. falciparum luciferase growth in erythrocytes, 48 h; active means well fitted inhibition curve with a large enough effect; inconclusive means small, poorly fitted or top-dose-only effect, or another doubt; inactive means no such curve, though single readings can be large or run the other way; further: on the % scale 0 is the no-effect control and ±100 the full control effect
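Here the parasites carry a stable luciferase gene and grow inside erythrocytes in Albumax-based RPMI medium with compound for one erythrocytic cycle. Activity is scored as loss of luminescent signal.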
Starred values were filed as active, the others as inactive; ? = inconclusive; / = no result shown; [ ] = dose if it differs, or a comment. Unless noted, the call rests on the fitted dose curve. Potency means the concentration at half of the fitted maximal effect.

SMILES	Pf growth 96h	SARS PLP yeast	NS1 inh	Pf growth 48h
CCN(CC)S(=O)(=O)c1ccc(C(=O)NCc2ccc3[nH]c4c(c3c2)CCCC4)cc1	12µM*	-10%	?	?
CN(Cc1c(F)cccc1Cl)C(=O)c1ccc(NC(=O)CC2SC(N3CCCC3)=NC2=O)cc1 (stereo unspecified)	?	-4%	/	10µM*
Cc1ccc(C(=O)Nc2ccccc2N2CCCC2)cc1S(=O)(=O)N1CCOCC1	?	2%	/	?
Nc1nonc1C(=O)N/N=C/c1ccncc1	?	-4%	/	21%
Cc1cccc(CSc2ccc3nnc(-c4ccccn4)n3n2)c1	?	6%	/	3.7µM*
Cc1cc(=O)[nH]c(Nc2ccc(C(=O)OC(C)C)cc2)n1	2.6µM*	-7%	-8%	?
COc1ccc(CN2CCN(CCc3ccccc3)C(CCO)C2)c(O)c1 (stereo unspecified)	18%	-1%	4%	10µM*
Cc1c(C(=O)N2CCN(c3ccccc3)CC2)sc2ncnc(N3CCN(c4ccccn4)CC3)c12	30%	-14%	12%	?
O=C(CSc1nnnn1C1CC1)Nc1ccc(S(=O)(=O)N2CCOCC2)cc1	?	1%	/	-14%
O=C1c2ccccc2CC1Sc1nnc(-c2ccccn2)o1 (stereo unspecified)	13µM*	3%	-11%	?
O=C(c1cccs1)N1CCC(N2CCN(c3ccccc3)CC2)CC1	3.3µM*	2%	-4%[9.22 µM]	1%
O=C(NC1CCCCC1)C1CCN(C(=O)c2ccc(-c3ccccc3)cc2)CC1	6%	-1%	-3%	-15%
Cc1ccc(-c2onc(C)c2C)cc1S(=O)(=O)N1CC(C)Oc2ccccc21 (stereo unspecified)	-29%	3%	16%	15µM*
COc1ccc(NS(=O)(=O)c2cccc(C(=O)N3CCN(Cc4cc(OC)ccc4OC)CC3)c2)cc1	?	0%	-24%	?
COc1ccc(-n2ncc3c(NCc4cccs4)ncnc32)cc1	/	-4%	-8%	99%
CC(C)n1cc(/C=N/NC(=O)COc2cccc3cccnc23)c2ccccc21	8.3µM*	10%	11%	?
COc1ccc(C2=Nn3c(nnc3-c3ccccn3)SC2)cc1OC	?	6%	-1%	/
O=C(CCCN1C(=O)/C(=C/c2ccccc2Cl)SC1=S)NNC(=O)c1ccc(Cl)cc1Cl	4%	11%	-7%	?
CCn1c(NCc2ccccn2)nc2ccccc21	?	-26%	-3%	?
Cc1ccc(NC(=O)CN(c2ccc(Cl)cc2)S(=O)(=O)c2cc([N+](=O)[O-])ccc2Cl)cc1	?	-3%	13%	?
CC(C)CC(=O)NC(=S)Nc1ccc(N2CCN(C(=O)c3cccs3)CC2)cc1	?	1%	9%	10µM*
O=c1nc2scc(-c3ccccc3)n2c2ccccc12	-27%	3%	1%	2%
Cc1ccc(S(=O)(=O)N2CCOCC2)cc1NC(=O)CN1C(=O)NC2(CCCC2)C1=O	/	8%	/	/
COC(=O)COc1cccc(NC(=O)C(c2ccccc2)c2ccccc2)c1	?	1%	16%	10%
Nc1nc(-n2cnnc2)nn1-c1ccccc1	2%	-3%	-1%	7%
SMILES	Pf growth 96h	SARS PLP yeast	NS1 inh	Pf growth 48h
O=C(NCc1cc(C(F)(F)F)cc(C(F)(F)F)c1)C1CC(c2c(Cl)cccc2Cl)=NO1 (stereo unspecified)	?	?	3%	-2%
O=C(O)CSc1cc(NS(=O)(=O)c2cccc([N+](=O)[O-])c2)c2ccccc2c1O	?	-6%	-7%	10µM*
O=C(NCc1nnc(SCC(=O)N2CCCC2)o1)c1ccccc1	26%	-5%	2%	-12%
CC1(C)Cc2c(c(N3CCOCC3)nc3snc(Br)c23)CO1	0.66µM*	0%	14%	0.52µM*
Cc1cc(C)n(CCC(=O)Nc2ccc(-c3ccno3)cc2)n1	18%	1%	-7%	-9%
F/C(COc1ccc2c(c1)[nH]c1ccccc12)=C1/CN2CCC1CC2	11µM*	/	/	?
Cc1ccc(CNC(=O)C2CCC(=O)N(CCc3ccc(Cl)cc3)C2)s1 (stereo unspecified)	?	0%	-11%	6%
COc1cccc(NC(=O)c2cnc(SCC(=O)NCc3ccc4c(c3)OCO4)n(C)c2=O)c1	40%	/	/	14%
CC1(C)Cc2c(cnn2-c2ccccc2)C(NC(=O)CCN2CCCC2=O)C1 (stereo unspecified)	15µM*	4%	-2%	10%
C=CCn1c(SCC(=O)c2ccc(Cl)cc2)nnc1-c1ccc2c(c1)OCO2	12µM*	5%	13%	?
C#CCOCCOCCOCCNc1nc(N2CCN(C(=O)[C@H]([C@@H](C)CC)n3cc([C@@H](N)Cc4ccc(O)cc4)nn3)CC2)nc(N2CCN(C(=O)[C@H](Cc3ccc(O)cc3)n3cc([C@@H](N)CC(C)C)nn3)CC2)n1	?	0%	1%	4.7µM*
O=c1ccc(Oc2nc(N3CCCCC3)nc(N3CCCCC3)n2)n[nH]1	3.7µM*	3%	0%	14%
Cc1nn(-c2ccccc2)c(N)c1N=O	21%	-2%	0%	15%
CCn1cc(S(=O)(=O)CC(=O)Nc2cccc(C)c2)c2ccccc21	?	1%	0%	-5%
COc1ccccc1CNC(=O)C1CCN(S(=O)(=O)c2ccc3c(c2)NC(=O)CO3)CC1	10µM*	0%	-9%	-12%
CCOC(=O)N1CCC(N(CCN(C)C)C(=S)Nc2cccc(OC)c2)CC1	7.4µM*	3%	/	-5%
CC1C/C(=N\NC(=O)c2cccnc2)CC(C)(C)C1 (stereo unspecified)	5%	0%	/	13%
CCOC(=O)N1CCN(CC(=O)Nc2ccc([N+](=O)[O-])cc2C(=O)Nc2ccccc2F)CC1	?	-15%	25%	12µM*
CCSc1nnc2c(n1)[nH]c1c(C)cccc12	/	-18%	-157%	/
COc1ccccc1/C=C/C(=O)OCC(=O)NC1CCS(=O)(=O)C1 (stereo unspecified)	/	-2%	/	/
Cc1ccc(N(CC(=O)Nc2cc(Cl)ccc2Oc2ccccc2)S(C)(=O)=O)cc1C	8.3µM*	1%	17%	/
S=c1[nH]c(-c2ccccc2)cn1-c1ccccc1	?	3%	-8%	-19%
Cc1oc(-c2ccccc2)nc1C(=O)N1CCN(c2ccc(F)cc2)CC1	34%	-5%	/	405%
COc1ccc(NC(=O)Nc2cccc3c2O[C@H](CN(C)C(=O)Nc2ccc4c(c2)OCO4)[C@@H](C)CN([C@H](C)CO)C3=O)cc1	/	11%	/	/
COc1ccc(N(C(=O)c2ccco2)C(C(=O)NC2CCCC2)c2ccc(N(C)C)cc2)cc1OC (stereo unspecified)	101%	15%	-7%	13µM*
COc1ccc(S(=O)(=O)N2CCN(C(=S)NC3CCCCC3)CC2)cc1	6%	0%	4%	0.93µM*

Assay outcomes: PubChem BioAssay, National Center for Advancing Translational Sciences (NCATS)
